The list is not random: actives were taken first. Their share in the collection is about 1.1%.
12-LOX inh – inhibitors of human 12S-lipoxygenase ALOX12; P18054; purified 12hLO, xylenol orange hydroperoxide absorbance; Potency, µM (highest dose often 108 µM), hits mostly inhibitors; 580,000 compounds, 1.1% hits; AID 1671190
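Purified human 12hLO at 150 nM in 25 mM Hepes, 0.01% Triton X-100, pH 7.0, preincubated 15 min at room temperature with compound. Reaction started with 40 uM arachidonic acid, 30 min at room temperature. Hydroperoxide measured by Fe-xylenol orange, 573/405 nm absorbance ratio.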
BCR signal inh – blocks chronic active B-cell receptor signaling. ABC-DLBCL IkBa-CBG/CBR reporter, luminescence ratio, 4 h. 340,000 compounds, 0.05% hits. Potency, µM (titrated, usually from 46.1 µM), usual class: inhibitors. AID 493014; active means well fitted inhibition curve with a large enough effect in the signal ratio, with a control signal flat, not every such curve was filed as active; inconclusive means small, poorly fitted or top-dose-only effect, or effect the other way, or a change in a side signal; the % refers to the signal ratio
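TMD8 human ABC-DLBCL cells with doxycycline-inducible IκBα–green luciferase fusion and unfused red luciferase, in 0.5% FBS medium; compounds up to 46 uM, 4 h at 37C. Green/red luminescence ratio, filter-overlap corrected, fitted to concentration-response curves.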
GRP78 ERSR act – inducers of ER stress response in human glioma cells. U87-MG GRP78 promoter luciferase reporter, 16 h. Potency, µM, most hits filed as activators. 420,000 compounds, 0.02% hits; further: series mostly up to about 76 µM; nearly all actives have a fitted effect of over 35% in size
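ERSR induction read as luciferase luminescence (Bright-Glo, 10 min at room temperature) in stably transfected human U87-MG glioma cells exposed to compounds for 16 h, using GRP78 as sensor.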
Apoferritin bind – binds horse apoferritin like a general anesthetic; Potency, µM (doses to about 77.5 µM), usual class: inhibitors; 350,000 compounds, 0.074% hits; P02791; AID 485281; apoferritin/1-aminoanthracene competitive binding, fluorescence; further: nearly all actives have a fitted effect of over 20% in size
Target sequence (P02791 2-175 limits assumed): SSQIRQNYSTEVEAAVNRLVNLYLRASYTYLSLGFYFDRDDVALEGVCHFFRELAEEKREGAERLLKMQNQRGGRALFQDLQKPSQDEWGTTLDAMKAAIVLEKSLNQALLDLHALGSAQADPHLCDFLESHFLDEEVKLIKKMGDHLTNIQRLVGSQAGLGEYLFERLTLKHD
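Probe: 1-aminoanthracene (50% saturated, PBS). Protein: horse-spleen apoferritin, 10 uM. Incubation: 10 min, room temperature. Detection: 380 nm excitation, 535 nm emission. Analysis: normalized response, four-parameter Hill.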
Large screens that a line does not name were inactive; ! = not active in a repeat. Unless noted, the call rests on the fitted dose curve; in most records, active means well fitted curve in the direction sought with a large enough effect; inconclusive means small, poorly fitted or top-dose-only effect, or another doubt; inactive means no such curve, though single readings can be large; an effect the other way counts as inactive or inconclusive.

O=C(/C=C/c1ccc(-c2ccccc2[N+](=O)[O-])o1)c1ccccc1	BCR signal inh inconclusive, Apoferritin bind inconclusive
COc1ccc(C(=O)CN2CCN(c3ccc(F)cc3)CC2)cc1OC	BCR signal inh inconclusive
CNC(=O)NC(=O)CN(C)c1ccc(I)cc1	none (no result: BCR signal inh, GRP78 ERSR act, Apoferritin bind)
O=C(/C=C/c1ccc(-c2ccccc2Cl)o1)c1ccc(F)cc1	12-LOX inh 11µM (no result: BCR signal inh, GRP78 ERSR act, Apoferritin bind)
CCn1cc(C(=O)N2CCC(CNC(C)=O)CC2)c2ccccc21	none (no result: BCR signal inh, GRP78 ERSR act, Apoferritin bind)
O=C(CCC1CCCCC1)Nc1ccc(I)cc1	none (no result: BCR signal inh, GRP78 ERSR act, Apoferritin bind)
O=C(/C=C/c1cccs1)c1ccc(N2CCOCC2)cc1	BCR signal inh inconclusive
Fc1ccc(C2=NN(c3ccccc3)C(c3ccco3)C2)cc1 (configuration not stated)	12-LOX inh inconclusive, BCR signal inh inconclusive
O=c1[nH]c(CSc2nc3ccccc3o2)nc2ccccc12	none (no result: BCR signal inh, GRP78 ERSR act, Apoferritin bind)
CCNc1ncc2nc(-c3cc(F)cc(F)c3)c(=O)n(CCc3ccccc3)c2n1	12-LOX inh 11µM (no result: BCR signal inh, Apoferritin bind)
Oc1ccccc1CN1CC(CNc2cccnc2)C2(C1)CN(c1ccccc1)C2 (configuration not stated)	none (no result: BCR signal inh, GRP78 ERSR act, Apoferritin bind)
CC(C)Nc1sc(C(=O)c2ccccc2)c(N)c1C#N	none (no result: BCR signal inh, GRP78 ERSR act, Apoferritin bind)
Cc1ccc(-c2cnc(CCC(=O)Nc3nccs3)o2)cc1C	none (no result: BCR signal inh, GRP78 ERSR act, Apoferritin bind)
COc1cc(C2NC(=O)C(C#N)=C(S)N2c2ccccc2)ccc1OC(C)C (configuration not stated)	12-LOX inh 14µM, BCR signal inh inconclusive
Cc1cc(NC(=S)Nc2ccc(C)c(Cl)c2)n[nH]1	12-LOX inh 14.1µM, BCR signal inh inconclusive, Apoferritin bind inconclusive
Cc1cc(Br)cnc1NC(=S)Nc1ccc(F)cc1F	12-LOX inh 14µM, BCR signal inh inconclusive
COc1ccccc1N1CC(C)(C)C(=O)N(C(=O)c2ccc(C)cc2)C1=S	GRP78 ERSR act 25µM
O=C(CSc1nnc(-c2cccnc2)o1)c1cc2ccccc2oc1=O	BCR signal inh inconclusive
CCOC(=O)c1cccn1C1C(=O)N(Cc2ccc(Cl)nc2)c2c(F)cccc21 (configuration not stated)	12-LOX inh 56µM (no result: BCR signal inh, GRP78 ERSR act, Apoferritin bind)
Cc1noc(C)c1-c1cc(-c2ccccc2F)cn2cncc12	none (no result: BCR signal inh, GRP78 ERSR act, Apoferritin bind)
CCCCC1=CC2=CC(=O)C(C)(OC(=O)c3cccs3)C(=O)C2=CO1 (configuration not stated)	12-LOX inh 28µM (no result: BCR signal inh, Apoferritin bind)
COc1ccc(/C=N/Nc2cc(C)nc3c(C)cccc23)cc1	12-LOX inh inconclusive, BCR signal inh inconclusive
COC(=O)CCCNC(=O)c1ccc(C(F)(F)F)cc1	none (no result: BCR signal inh, GRP78 ERSR act, Apoferritin bind)
CCCOC(=O)c1cc(-c2ccccc2)nc2ccccc12	none (no result: BCR signal inh, GRP78 ERSR act, Apoferritin bind)
Cc1ccc(C(=O)/C=C/c2ccc(-c3ccccc3Cl)o2)cc1	12-LOX inh 7.1µM (no result: BCR signal inh, GRP78 ERSR act, Apoferritin bind)
CCOc1ccc(NC(=O)c2c(NCc3cccnc3)sc3c2CCC(C)C3)cc1 (configuration not stated)	12-LOX inh 40µM
O=C(C=Cc1ccco1)c1ccc2ccccc2c1	12-LOX inh 18µM (no result: BCR signal inh, Apoferritin bind)
COc1ccccc1CNC(=O)N1CCN(Cc2ccc(Br)s2)CC1	none (no result: BCR signal inh, GRP78 ERSR act, Apoferritin bind)
CC(=O)NNC(=S)Nc1ccc(F)cc1F	none (no result: BCR signal inh, GRP78 ERSR act, Apoferritin bind)
O=c1[nH]c(CSc2nc3ccccc3o2)nc2cc(Cl)ccc12	12-LOX inh 8.9µM (no result: BCR signal inh, GRP78 ERSR act, Apoferritin bind)
CCOC(=O)C1=C(CN(CC)Cc2ccccc2)NC(=O)NC1c1ccc(Cl)cc1 (configuration not stated)	12-LOX inh 22µM! (no result: BCR signal inh)
O=C(CNCc1ccc(Cl)cc1)N1CCc2ccccc2C1	12-LOX inh 31.6µM
CC(C)Cn1c(-c2ccccc2F)n[nH]c1=S	12-LOX inh 25µM
CC(C)Cn1c(-c2ccc(F)cc2)n[nH]c1=S	12-LOX inh inconclusive
O=C(c1cccs1)N(C1CCCCC1)C1CCCCC1	none (no result: BCR signal inh, GRP78 ERSR act, Apoferritin bind)
Cc1ccc(-c2nn(-c3ccccc3)cc2C2SCC(=O)N2Cc2ccccc2)o1 (configuration not stated)	12-LOX inh 32µM

Compound activity deposited in PubChem by National Center for Advancing Translational Sciences (NCATS).
